Article PMC6925144, “A prospective compound screening contest identified broader inhibitors for Sirtuin 1” (Scientific Reports, 2019)
Whole data set: some 3,200 compounds, median “TSA(with NAD+) / Primary screening (TSA) / delta Tm (K)” near -0.04, cut for the highest 2% near 0.37. Shown is part of a subset that was picked to be rich in the highest values.

These molecules were tested against NAD-dependent deacetylase Sirtuin 1 (human, UniProt Q96EB6) (assay: primary screen, delta tm). Settings: 10 µM.
Parameters: single well (n = 1, as 'the same TSA')
Experimental: A total of 3,192 compounds extracted from the proposed lists were first screened by thermal shift assay (TSA), which determined a melting temperature shift (ΔTm) of Sirtuin 1 upon the addition of a test compound at a concentration of 10 µM (n = 1) with primary hit criteria of ΔTm > 0.45 K or ΔTm < −1.5 K. Primary hits (48 compounds) were retested in the same assay at three concentrations (5, 10, 20 µM, n = 4) for hit confirmation and for dose-dependency check. Secondary hits (41 compounds) were checked their selectivity for Sirtuin 1 based on counterscreening on unrelated protein targets (bovine carbonic anhydrase (CA) and recombinant SH2 domain of hABL1 kinase (ABL1)) at three different concentrations (5, 10, 20 µM, n = 4), which yielded 38 hit compounds, hereafter referred to as TSA hits. The TSA screening above was conducted in the absence of NAD+. As noted, the structure of Sirtuin 1 is different in the presence of NAD+ and substrate. The chemical profile of TSA hits found from the different conditions could be different. […] As a result, 39 TSA hits were found.

NAD-dependent deacetylase Sirtuin 1, sequence (Q96EB6 2-747 limits assumed): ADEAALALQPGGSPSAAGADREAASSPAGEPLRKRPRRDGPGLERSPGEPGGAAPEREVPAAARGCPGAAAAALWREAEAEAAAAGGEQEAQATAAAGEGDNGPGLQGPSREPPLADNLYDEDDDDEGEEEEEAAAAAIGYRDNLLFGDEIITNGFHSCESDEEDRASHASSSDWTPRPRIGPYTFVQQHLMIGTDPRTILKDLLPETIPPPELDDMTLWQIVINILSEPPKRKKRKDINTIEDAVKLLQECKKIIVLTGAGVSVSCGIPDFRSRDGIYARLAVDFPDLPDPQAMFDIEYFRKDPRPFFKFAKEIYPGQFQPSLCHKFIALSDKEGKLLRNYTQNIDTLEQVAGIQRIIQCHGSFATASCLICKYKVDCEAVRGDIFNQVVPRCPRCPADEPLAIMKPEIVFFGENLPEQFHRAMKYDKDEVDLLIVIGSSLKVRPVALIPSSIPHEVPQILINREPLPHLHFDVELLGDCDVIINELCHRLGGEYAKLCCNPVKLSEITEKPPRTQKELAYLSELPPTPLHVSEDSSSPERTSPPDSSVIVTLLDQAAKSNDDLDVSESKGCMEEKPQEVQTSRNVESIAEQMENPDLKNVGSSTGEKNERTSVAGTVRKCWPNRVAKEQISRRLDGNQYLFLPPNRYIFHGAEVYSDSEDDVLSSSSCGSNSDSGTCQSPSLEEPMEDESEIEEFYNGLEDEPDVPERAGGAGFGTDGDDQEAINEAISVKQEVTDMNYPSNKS

Row | Structure (SMILES) | TSA(with NAD+) / Primary screening (TSA) / delta Tm (K)
1 | Cc1nc(COc2ccc(C(=O)Nc3ccc(S(=O)(=O)Nc4cccc(F)c4)cc3)cc2)cs1 | -0.14
2 | COc1cc(C=C(C(=O)NCC2CCCO2)C(=O)NCC2CCCO2)ccc1OCC(=O)Nc1ccc(C)cc1 (stereo not shown) | -0.15
3 | Cc1oc2nc[nH]c(=O)c2c1C(=O)OC(C)C(=O)N1CCOCC1 (stereo not shown) | -0.06
4 | CCN(CC(=O)Nc1ccc(OC)cc1)CC(=O)Nc1ccc(C(N)=O)cc1 | -0.04
5 | Cc1nc(-c2ccccn2)[nH]c(=O)c1CC(=O)NCCc1cccc2cccnc12 | 0.28
6 | Cc1ccc(N(C)S(=O)(=O)c2cccc(C(=O)Nc3nc4ccccc4[nH]3)c2)cc1 | -0.06
7 | CCCOC(=O)c1ccc(NC(=O)c2cccc(S(=O)(=O)N(C)c3ccc(OC)cc3)c2)cc1 | 0.29
8 | O=C1NC(=O)C(=Cc2cn(-c3ccccc3)nc2-c2cc3ccccc3o2)C(=O)N1 | -0.11
9 | COc1ccc(N(C)S(=O)(=O)c2cccc(C(=O)Nc3ccc(-n4cnnn4)cc3)c2)cc1 | 0.76
10 | CCOc1ccc(NC(=O)CN(C)Cc2ccc(C(=O)Nc3ccccc3)cc2)cc1OCC | -0.02
11 | C[C@@H](N)CCO | -0.05
12 | c1ccc(-c2[nH]c3c(ccc4ccccc43)c2-c2ccccc2)cc1 | 0.29
13 | O=C(Nc1cccc(S(=O)(=O)N2CCOCC2)c1)c1cccc(S(=O)(=O)N2CCc3ccccc32)c1 | 0.41
14 | COc1ccccc1NS(=O)(=O)c1ccc(NC(=O)CNC(=O)C23CC4CC(CC(C4)C2)C3)cc1 | 0.08
15 | O=C(C1=C(O)C(=O)N(CCCN2CCOCC2)C1c1cccc([N+](=O)[O-])c1)c1ccc(F)cc1 (stereo not shown) | 0.06
16 | O=c1[nH]cnc2c(Cl)cc(Cl)cc12 | -0.16
17 | Cc1ccc(C(=O)Nc2ccc(NC(=O)NCC3CCCO3)cc2)cn1 (stereo not shown) | 0.55
18 | COc1ccc(-c2csc3nc(C)nc(N4CCN(C5CCS(=O)(=O)C5)CC4)c23)cc1OC (stereo not shown) | -0.09
19 | CCCCOc1cc(C2NC(N)=Nc3nc4ccccc4n32)ccc1OC (stereo not shown) | -0.22
20 | Cc1ccc(NC(=O)c2cccc(S(=O)(=O)N(C)c3ccc(C)cc3)c2)cc1 | 0.29
21 | Cc1c(CCC#N)c(Cl)n2c(nc3ccccc32)c1C#N | -0.03
22 | CC(CNCCS(=O)(=O)C(C)(C)C)c1ccccc1 (stereo not shown) | -0.03
23 | CCCCCCCCNC(=O)/C(C#N)=C/c1c[nH]c2ccccc12 | 0.43
24 | CC(OC(=O)c1cccc(S(=O)(=O)NCc2ccccc2)c1)C(=O)NC12CC3CC(CC(C3)C1)C2 (stereo not shown) | 0.16
25 | O=C(Nc1cccc(S(=O)(=O)N2CCOCC2)c1)c1ccccc1Cc1ccccc1 | -0.09
26 | CC(N)C(N)=O (stereo not shown) | -0.19
27 | Cc1ccc(N(C)S(=O)(=O)c2cccc(C(=O)Nc3ccccc3C(F)(F)F)c2)cc1 | -0.09
28 | CN(c1ccccc1)S(=O)(=O)c1cccc(C(=O)NCCc2c[nH]c3ccccc23)c1 | 0.17

Row | Structure (SMILES) | TSA(with NAD+) / Primary screening (TSA) / delta Tm (K)
29 | O=C(COC(=O)c1cc(-c2ccc(Cl)cc2)nc2ccccc12)NNC(=O)c1cccs1 | 0.16
30 | NC(=O)C1CCN(c2nc(CSc3ccccc3)nc3sc4c(c23)CCCC4)CC1 | 2.22
31 | O=C(CCc1c[nH]c2ccccc12)Nc1ccc2nc[nH]c(=O)c2c1 | 0.27
32 | CN(c1ccccc1)S(=O)(=O)c1cccc(NC(=O)CCCc2c[nH]c3ccccc23)c1 | 0.39
33 | CCC(=O)Nc1cccc(C(=O)NNC(=O)c2nc(-c3ccccc3)n(-c3ccccc3)n2)c1 | -0.06
34 | O=C1NC(=S)NC(=O)C1=Cc1cn(-c2ccccc2)nc1-c1cc2ccccc2oc1=O | -0.05
35 | C=C(Br)CN | 0.06
36 | COc1ccccc1NS(=O)(=O)c1cccc(NC(=O)c2oc3ccccc3c2CSC)c1 | -0.08
37 | Cc1nc(N2CCC(NC(N)=O)CC2)c2c3c(sc2n1)CCCC3 | -0.03
38 | Cn1cc(C(=O)O)c(-c2cccnc2)n1 | 0.06
39 | CC(=O)Nc1ccc(NCc2nnc3n(C)c(=O)c4ccccc4n23)cc1 | -0.12
40 | CC(=O)Nc1ccc(NC(=O)c2cccc(S(=O)(=O)N(C)c3ccc(C)cc3)c2)cc1 | -0.04
41 | Cc1ccc2nc(-c3ccccc3)c(N)n2c1 | 0.38
42 | CCn1nnc2cc(C(=O)N3CCN(C(c4ccc(F)cc4)c4ccc(F)cc4)CC3)ccc21 | -0.22
43 | COc1cc(C(C)=O)ccc1COc1ccc(C(=O)OC(C)C(=O)NC23CC4CC(CC(C4)C2)C3)cc1OC (stereo not shown) | 0.09
44 | O=C(NO)c1cccc(C(F)(F)F)c1 | -0.19
45 | O=C(CN1CCCC2(CC=CCC2)C1)N1CCc2[nH]c3ccccc3c2C1 (stereo not shown) | 0.06
46 | COc1ccc(N(C)S(=O)(=O)c2cccc(C(=O)Nc3ccc(Br)cc3)c2)cc1 | 1.36
47 | COC(=O)/C=C1/NC(=O)CS1 | -0.13
48 | O=C1/C(=C/c2ccccc2OC(F)F)Oc2cc(O)ccc21 | 0.15
49 | O=C(Nc1cccc(C(F)(F)F)c1)c1cccc(NC(=O)c2cc3c(cc2[N+](=O)[O-])OCCO3)c1 | 0.38
50 | COc1cc(-c2nc(-c3ccccc3)c(-c3ccccc3)[nH]2)ccc1OS(=O)(=O)c1ccc(C)cc1 | 0.05
51 | CC1CCc2[nH]c3ccc(C(=O)Nc4cccc(S(=O)(=O)N(C)c5ccccc5)c4)cc3c2C1 (stereo not shown) | 0.39
52 | O=C1NC(C(=O)O)=CC(c2ccccc2C(F)(F)F)N1 (stereo not shown) | -0.12
53 | COc1cccc(NC(=O)c2cccc(S(=O)(=O)N(C)c3ccc(C)cc3)c2)c1 | -0.06
54 | Cc1ccc(-c2nnc(SCC(=O)NC(=O)NC(C)C)n2N)cc1 | -0.04
55 | C=CCOc1ccc(C2C(C(=O)c3ccc(C)o3)=C(O)C(=O)N2CCCN2CCOCC2)cc1 (stereo not shown) | -0.04
